# Assay results taken from PubChem BioAssay (NCATS).
# A number with no mark means an inactive call. Inconclusive results are not listed. Calls of active or inactive are those of the source. The call rests on the fitted dose curve; in most records, active means well fitted curve in the direction sought with a large enough effect; inconclusive means small, poorly fitted or top-dose-only effect, or another doubt; inactive means no such curve, though single readings can be large; an effect the other way counts as inactive or inconclusive.
# Tested on: not listed separately
# Experiment: qHTS for inhibitors of adenylyl cyclases using a fission yeast platform: a pilot screen against the NCATS LOPAC library (AID 1347410);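 further: plate controls were DMSO vehicle for no effect and DPI positive control for full effect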
# Details: S. pombe CHP2027, fbp1-GFP fluorescence, 18 h, yeast expressing mammalian AC9 and human GNAS; series mostly up to 57.5 µM; activity, positive = inhibition (GFP gain): at the top concentration
# Method in brief: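 Growth medium went into the plates first, then compounds were pinned (final up to 57 µM), then CHP2027 yeast were added. Plates were incubated overnight (18 h) at 30C in the dark, and GFP was measured by laser scanning cytometry.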
row,Compound,"activity, positive = inhibition (GFP gain) [%]"
1,CCN(CC)CCCN(c1ccccc1)C1Cc2ccccc2C1,8.5
2,CCN(CC)CC(=O)Nc1c(C)cccc1C,-0.438
3,C[N+](C)(C)CCOC(=O)CCC(=O)OCC[N+](C)(C)C,-0.438
4,CCO/C([O-])=N/c1c[n+](N2CCOCC2)no1,-0.0302
5,CCc1c(C)[nH]c2c1C(=O)C(CN1CCOCC1)CC2 (stereo not drawn),0.0023
6,Cc1nc2sccn2c(=O)c1CCN1CCC(=C(c2ccc(F)cc2)c2ccc(F)cc2)CC1,-0.0302
7,CCCN1C[C@H](CSC)C[C@@H]2c3cccc4[nH]cc(c34)C[C@H]21,-0.438
8,CCn1ccnc1CC1COc2ccccc2O1 (stereo not drawn),-0.438
9,CC(C)COCC(CN(Cc1ccccc1)c1ccccc1)N1CCCC1 (stereo not drawn),-0.438
10,NC(=O)c1ncn([C@@H]2O[C@H](CO)[C@@H](O)[C@H]2O)c1O,-0.438
11,COc1ccc([C@@H]2Sc3ccccc3N(CCN(C)C)C(=O)[C@@H]2OC(C)=O)cc1,-0.438
12,CC(=O)[C@]1(O)Cc2c(O)c3c(c(O)c2[C@@H](O[C@H]2C[C@H](N)[C@H](O)[C@H](C)O2)C1)C(=O)c1ccccc1C3=O,-0.438
13,C[C@]12CCC(=O)C=C1CC[C@@H]1[C@@H]2CC[C@@]2(C)[C@H]1CC[C@]2(O)C(=O)CO,-0.438
14,CCN1CCc2nc(N)oc2CC1,0.0673
15,CN/C(=C\[N+](=O)[O-])NCCSCc1ccc(CN(C)C)o1,-0.438
16,COc1ccc(CCN(C)CCCC(C#N)(c2cc(OC)c(OC)c(OC)c2)C(C)C)cc1OC (stereo not drawn),-0.438
17,CNCCCN1c2ccccc2CCc2ccccc21,-0.438
18,CNCCC(Oc1ccccc1OC)c1ccccc1 (stereo not drawn),0.234

row,Compound,"activity, positive = inhibition (GFP gain) [%]"
1,O=C(CCNNC(=O)c1ccncc1)NCc1ccccc1,-0.438
2,C[N+](C)(C)CCOC(N)=O,-0.438
3,c1cnc(N2CCN(Cc3ccc4c(c3)OCO4)CC2)nc1,0.485
4,CN(C)CCCN1c2ccccc2Sc2ccccc21,2.97
5,O=C1CC2(CCCC2)CC(=O)N1CCCCN1CCN(c2ncccn2)CC1,0.197
6,C(=C\c1ccccc1)/CN1CCN(C(c2ccccc2)c2ccccc2)CC1,0.179
7,NC(Cc1ccc(Cl)cc1)C(=O)O (stereo not drawn),-0.438
8,NC(=O)c1cn(Cc2c(F)cccc2F)nn1,-0.438
9,CCCN(CCC)C(=O)C(CCC(=O)O)NC(=O)c1ccccc1 (stereo not drawn),-0.438
10,CC(N=C(NC#N)Nc1ccncc1)C(C)(C)C (stereo not drawn),-0.0302
11,CC(=O)OCC1=C(C(=O)O)N2C(=O)[C@@H](NC(=O)Cc3cccs3)[C@H]2SC1,1.24
12,CSc1ccc(C(=O)c2[nH]c(=O)[nH]c2C)cc1,0.568
13,COC(=O)[C@@H](N)Cc1ccc(O)c(O)c1,-0.438
14,c1cc(CN2CCCCC2)cc(OCCCNc2nc3ccccc3s2)c1,0.605
15,Cc1cccc(C)c1NC(=O)C(C)N (stereo not drawn),0.0812
16,NCCCNCCSP(=O)(O)O,0.0626
17,Cc1scc2c1N(C(=O)CN1CCN(C)CC1)c1ccccc1NC2=O,-0.438

# Tested on: not listed separately
# Experiment: qHTS to identify inhibitors of the type 1 interferon - major histocompatibility complex class I in skeletal muscle: primary screen against the NCATS Mechanism Interrogation Plate v5.0 (MIPE) Libary (AID 1347411); further: nearly all actives have a fitted effect of over 65% in size; further: potency means the concentration at half of the fitted maximal effect;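 on activity change, negative = inhibition: plate controls were vehicle for no effect and reference inhibitor for full effect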
# Details: iHSKM cells + IFN-b, HiBiT-tagged MHC-I luminescence, 24 h; series mostly up to 45.8 µM; activity change, negative = inhibition: at the top concentration
# Method in brief: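 Luminescence from HiBiT-tagged endogenous HLA-B*08:01 served as the MHC class I read-out. CRISPR-engineered C25cl48 human myoblasts received 4.0 ng/ml IFN-beta plus compound for 24 hrs, with an 11-point, 1:3 series topping at 46 uM final.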
Compound,Potency,"activity change, negative = inhibition [%]"
NC(=O)c1ncn([C@@H]2O[C@H](CO)[C@@H](O)[C@H]2O)c1O,inactive,–
COc1ccc([C@@H]2Sc3ccccc3N(CCN(C)C)C(=O)[C@@H]2OC(C)=O)cc1,–,-4.35
CC(=O)[C@]1(O)Cc2c(O)c3c(c(O)c2[C@@H](O[C@H]2C[C@H](N)[C@H](O)[C@H](C)O2)C1)C(=O)c1ccccc1C3=O,2080 nM (active),–
CCCN(CCC)C(=O)C(CCC(=O)O)NC(=O)c1ccccc1 (stereo not drawn),–,15.8

# Molecular target: Protein phosphatase 1D (Homo sapiens) (UniProt O15297)
# Sequence (O15297 whole entry, looked up): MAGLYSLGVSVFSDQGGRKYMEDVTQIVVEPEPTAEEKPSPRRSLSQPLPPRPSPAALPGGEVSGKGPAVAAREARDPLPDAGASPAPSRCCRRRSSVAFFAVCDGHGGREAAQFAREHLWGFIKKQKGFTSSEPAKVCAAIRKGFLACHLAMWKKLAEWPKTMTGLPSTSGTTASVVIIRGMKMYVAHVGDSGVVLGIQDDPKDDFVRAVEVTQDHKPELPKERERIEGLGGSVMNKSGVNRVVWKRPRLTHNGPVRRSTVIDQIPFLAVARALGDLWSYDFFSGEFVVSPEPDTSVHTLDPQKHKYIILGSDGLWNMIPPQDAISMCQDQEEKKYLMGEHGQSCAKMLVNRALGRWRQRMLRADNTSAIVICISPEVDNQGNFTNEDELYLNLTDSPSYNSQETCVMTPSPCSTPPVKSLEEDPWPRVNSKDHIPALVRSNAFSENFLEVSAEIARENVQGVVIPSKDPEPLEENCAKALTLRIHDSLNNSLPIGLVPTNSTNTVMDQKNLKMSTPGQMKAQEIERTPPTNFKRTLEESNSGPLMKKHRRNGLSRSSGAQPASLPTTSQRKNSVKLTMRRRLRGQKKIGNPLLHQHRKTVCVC
# Experiment: RapidFire Mass Spectrometry qHTS Assay for Modulators of WT P53-Induced Phosphatase 1 (WIP1) (AID 1347424);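 further: amount of dephosphorylated VEPPL-S-QETFS peptide product formed by WIP1; plate controls were DMSO wells for no effect and GSK830371 inhibitor control at 10 µM for full effect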
# Details: WIP1 dephosphorylation of phosphopeptide, RapidFire MS; series mostly up to 63 µM; activity change, negative = inhibition: at the top concentration
# Method in brief: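 10 nM WIP1 + cpd, 1 h RT; + 2 uM VEPPL-pS-QETFS, 5 min RT; stop 0.5% formic acid; labelled product standard 1 uM; RapidFire MS. Buffer 50 mM Tris pH 7.5, 30 mM MgCl2, 1 mM TCEP.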
row,Compound,"activity change, negative = inhibition"
1,CCN(CC)CCCN(c1ccccc1)C1Cc2ccccc2C1,22.9%
2,CCN(CC)CC(=O)Nc1c(C)cccc1C,-1.63%
3,C[N+](C)(C)CCOC(=O)CCC(=O)OCC[N+](C)(C)C,7.04%
4,CCO/C([O-])=N/c1c[n+](N2CCOCC2)no1,-0.641%
5,CCc1c(C)[nH]c2c1C(=O)C(CN1CCOCC1)CC2 (stereo not drawn),-0.678%
6,Cc1nc2sccn2c(=O)c1CCN1CCC(=C(c2ccc(F)cc2)c2ccc(F)cc2)CC1,22.6%
7,CCCN1C[C@H](CSC)C[C@@H]2c3cccc4[nH]cc(c34)C[C@H]21,1.99%
8,CCn1ccnc1CC1COc2ccccc2O1 (stereo not drawn),7.19%
9,CC(C)COCC(CN(Cc1ccccc1)c1ccccc1)N1CCCC1 (stereo not drawn),69.8%
10,COc1ccc([C@@H]2Sc3ccccc3N(CCN(C)C)C(=O)[C@@H]2OC(C)=O)cc1,7.72%
11,CC(=O)[C@]1(O)Cc2c(O)c3c(c(O)c2[C@@H](O[C@H]2C[C@H](N)[C@H](O)[C@H](C)O2)C1)C(=O)c1ccccc1C3=O,-10.6%
12,C[C@]12CCC(=O)C=C1CC[C@@H]1[C@@H]2CC[C@@]2(C)[C@H]1CC[C@]2(O)C(=O)CO,-0.728%
13,CCN1CCc2nc(N)oc2CC1,-8.32%
14,CN/C(=C\[N+](=O)[O-])NCCSCc1ccc(CN(C)C)o1,-15.6%
15,COc1ccc(CCN(C)CCCC(C#N)(c2cc(OC)c(OC)c(OC)c2)C(C)C)cc1OC (stereo not drawn),-9.36%
16,CNCCCN1c2ccccc2CCc2ccccc21,13.6%
17,CNCCC(Oc1ccccc1OC)c1ccccc1 (stereo not drawn),1.36%

row,Compound,"activity change, negative = inhibition"
1,O=C(CCNNC(=O)c1ccncc1)NCc1ccccc1,-16.2%
2,C[N+](C)(C)CCOC(N)=O,-6.6%
3,c1cnc(N2CCN(Cc3ccc4c(c3)OCO4)CC2)nc1,-3.02%
4,CN(C)CCCN1c2ccccc2Sc2ccccc21,9.46%
5,O=C1CC2(CCCC2)CC(=O)N1CCCCN1CCN(c2ncccn2)CC1,-10.5%
6,C(=C\c1ccccc1)/CN1CCN(C(c2ccccc2)c2ccccc2)CC1,28.9%
7,NC(Cc1ccc(Cl)cc1)C(=O)O (stereo not drawn),4.3% [at 0.505 µM]
8,NC(=O)c1cn(Cc2c(F)cccc2F)nn1,-1.35%
9,CCCN(CCC)C(=O)C(CCC(=O)O)NC(=O)c1ccccc1 (stereo not drawn),-1.26%
10,CC(N=C(NC#N)Nc1ccncc1)C(C)(C)C (stereo not drawn),4.72%
11,CC(=O)OCC1=C(C(=O)O)N2C(=O)[C@@H](NC(=O)Cc3cccs3)[C@H]2SC1,-2.84%
12,CSc1ccc(C(=O)c2[nH]c(=O)[nH]c2C)cc1,-2.01%
13,COC(=O)[C@@H](N)Cc1ccc(O)c(O)c1,0.994%
14,c1cc(CN2CCCCC2)cc(OCCCNc2nc3ccccc3s2)c1,9.46%
15,Cc1cccc(C)c1NC(=O)C(C)N (stereo not drawn),-2.93%
16,NCCCNCCSP(=O)(O)O,0.628% [at 12.6 µM]
17,Cc1scc2c1N(C(=O)CN1CCN(C)CC1)c1ccccc1NC2=O,2.4%
